How the values were obtained:
Test in all cases: log2 ratio of Biotin-Ahx-Ub-VS probe labelling (fragment/DMSO); higher = less target engagement (more negative = stronger competition), active = hit call of the paper (q ≤ 0.05, log2 ratio ≤ -1)
Conditions in all cases: compound concentration: 200 uM; treatment time: 3 h
[1] = target: USP34 (UniProt Q70CQ2)
Outline: (§1)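 HEK293T lysate in Tris/CHAPS/IGEPAL buffer with protease inhibitors (495 µg per sample) was given fragment at 200 µM or vehicle for 3 h, in triplicate. It then received Biotin-Ahx-Ub-VS at 0.5 µM final for 1 h. Labelled DUBs were NeutrAvidin-enriched, digested with LysC and trypsin, and run by diaPASEF LC-MS/MS. Values are average log2 fragment/vehicle ratios by unpaired t-test on global-median-normalised Spectronaut quantities of proteins with ≥2 unique peptides.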

[2] = target: T1, USP36 (UniProt Q9P275)
T1 sequence (whole entry): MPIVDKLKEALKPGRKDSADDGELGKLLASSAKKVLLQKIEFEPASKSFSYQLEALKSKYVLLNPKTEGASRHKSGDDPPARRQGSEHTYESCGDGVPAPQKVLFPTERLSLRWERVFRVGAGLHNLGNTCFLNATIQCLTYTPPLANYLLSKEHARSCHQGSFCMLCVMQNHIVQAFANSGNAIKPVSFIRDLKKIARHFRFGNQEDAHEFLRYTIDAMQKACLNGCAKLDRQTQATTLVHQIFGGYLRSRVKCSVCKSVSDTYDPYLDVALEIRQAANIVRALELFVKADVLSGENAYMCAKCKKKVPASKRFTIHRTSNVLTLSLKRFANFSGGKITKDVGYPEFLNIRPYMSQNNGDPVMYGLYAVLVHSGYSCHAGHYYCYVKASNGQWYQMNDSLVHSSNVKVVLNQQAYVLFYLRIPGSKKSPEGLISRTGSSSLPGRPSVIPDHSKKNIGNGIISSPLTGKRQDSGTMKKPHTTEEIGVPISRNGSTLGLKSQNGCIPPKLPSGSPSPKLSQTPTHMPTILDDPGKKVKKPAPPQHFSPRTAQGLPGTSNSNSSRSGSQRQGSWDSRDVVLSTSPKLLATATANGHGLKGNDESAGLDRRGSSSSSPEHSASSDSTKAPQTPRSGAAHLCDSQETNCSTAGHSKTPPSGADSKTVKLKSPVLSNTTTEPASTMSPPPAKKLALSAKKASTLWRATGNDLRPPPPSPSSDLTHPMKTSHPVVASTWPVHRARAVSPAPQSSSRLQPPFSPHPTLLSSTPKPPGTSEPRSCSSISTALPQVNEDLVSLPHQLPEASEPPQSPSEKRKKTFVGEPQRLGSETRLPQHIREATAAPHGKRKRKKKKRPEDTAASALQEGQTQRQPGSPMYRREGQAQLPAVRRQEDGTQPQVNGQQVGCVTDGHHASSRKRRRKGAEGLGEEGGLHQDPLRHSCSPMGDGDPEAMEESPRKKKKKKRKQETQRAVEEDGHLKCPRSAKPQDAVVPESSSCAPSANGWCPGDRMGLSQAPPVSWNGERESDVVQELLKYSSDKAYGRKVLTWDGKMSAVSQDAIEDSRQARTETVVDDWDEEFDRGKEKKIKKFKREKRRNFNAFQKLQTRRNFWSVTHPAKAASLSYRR
Outline: as §1

[3] = target: T2, USP38 (UniProt Q8NB14)
T2 sequence (whole entry): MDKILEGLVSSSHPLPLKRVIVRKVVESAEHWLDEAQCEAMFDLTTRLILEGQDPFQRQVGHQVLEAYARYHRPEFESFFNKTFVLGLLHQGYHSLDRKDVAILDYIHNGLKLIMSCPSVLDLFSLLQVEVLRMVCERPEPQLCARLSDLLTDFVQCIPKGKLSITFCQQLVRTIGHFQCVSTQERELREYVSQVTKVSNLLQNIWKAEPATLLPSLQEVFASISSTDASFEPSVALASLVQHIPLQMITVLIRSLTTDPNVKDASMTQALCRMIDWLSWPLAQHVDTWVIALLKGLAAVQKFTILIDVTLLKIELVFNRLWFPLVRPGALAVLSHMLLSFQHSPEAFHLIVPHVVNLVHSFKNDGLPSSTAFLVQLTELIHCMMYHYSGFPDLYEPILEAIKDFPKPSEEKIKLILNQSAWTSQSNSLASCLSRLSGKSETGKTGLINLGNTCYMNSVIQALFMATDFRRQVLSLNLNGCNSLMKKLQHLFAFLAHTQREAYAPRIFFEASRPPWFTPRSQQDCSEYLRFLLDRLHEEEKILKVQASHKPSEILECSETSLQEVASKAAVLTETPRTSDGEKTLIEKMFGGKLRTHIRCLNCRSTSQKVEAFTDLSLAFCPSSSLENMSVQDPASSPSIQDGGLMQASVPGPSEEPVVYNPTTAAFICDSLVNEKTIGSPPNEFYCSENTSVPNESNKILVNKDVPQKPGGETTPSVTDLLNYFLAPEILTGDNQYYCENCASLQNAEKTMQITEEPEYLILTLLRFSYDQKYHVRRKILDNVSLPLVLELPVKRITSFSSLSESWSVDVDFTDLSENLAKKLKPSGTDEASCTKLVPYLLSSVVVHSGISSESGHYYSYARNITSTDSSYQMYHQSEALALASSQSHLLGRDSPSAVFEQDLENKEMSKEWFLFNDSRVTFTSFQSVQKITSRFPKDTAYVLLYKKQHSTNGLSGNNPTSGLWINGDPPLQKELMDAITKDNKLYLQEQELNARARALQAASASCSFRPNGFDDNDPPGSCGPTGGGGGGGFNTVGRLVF
Outline: as §1

[4] = target: T3, USP39 (UniProt Q53GS9)
T3 sequence (whole entry): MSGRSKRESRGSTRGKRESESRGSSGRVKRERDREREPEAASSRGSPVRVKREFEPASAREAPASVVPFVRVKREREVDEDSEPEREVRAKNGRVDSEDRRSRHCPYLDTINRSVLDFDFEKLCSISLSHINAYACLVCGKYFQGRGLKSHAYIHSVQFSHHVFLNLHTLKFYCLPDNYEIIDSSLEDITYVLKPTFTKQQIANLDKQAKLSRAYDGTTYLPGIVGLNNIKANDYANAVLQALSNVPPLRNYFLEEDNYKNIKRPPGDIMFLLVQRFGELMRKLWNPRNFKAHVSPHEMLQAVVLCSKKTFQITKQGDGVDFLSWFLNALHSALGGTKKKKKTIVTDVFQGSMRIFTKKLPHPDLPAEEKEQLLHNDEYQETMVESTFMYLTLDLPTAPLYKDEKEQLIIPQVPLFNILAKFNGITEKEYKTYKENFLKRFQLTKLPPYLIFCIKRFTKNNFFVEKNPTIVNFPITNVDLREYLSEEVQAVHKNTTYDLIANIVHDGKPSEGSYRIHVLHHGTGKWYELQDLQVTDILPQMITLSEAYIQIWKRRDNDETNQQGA
Outline: as §1

[5] = target: T4, USP4 (UniProt Q13107)
T4 sequence (whole entry): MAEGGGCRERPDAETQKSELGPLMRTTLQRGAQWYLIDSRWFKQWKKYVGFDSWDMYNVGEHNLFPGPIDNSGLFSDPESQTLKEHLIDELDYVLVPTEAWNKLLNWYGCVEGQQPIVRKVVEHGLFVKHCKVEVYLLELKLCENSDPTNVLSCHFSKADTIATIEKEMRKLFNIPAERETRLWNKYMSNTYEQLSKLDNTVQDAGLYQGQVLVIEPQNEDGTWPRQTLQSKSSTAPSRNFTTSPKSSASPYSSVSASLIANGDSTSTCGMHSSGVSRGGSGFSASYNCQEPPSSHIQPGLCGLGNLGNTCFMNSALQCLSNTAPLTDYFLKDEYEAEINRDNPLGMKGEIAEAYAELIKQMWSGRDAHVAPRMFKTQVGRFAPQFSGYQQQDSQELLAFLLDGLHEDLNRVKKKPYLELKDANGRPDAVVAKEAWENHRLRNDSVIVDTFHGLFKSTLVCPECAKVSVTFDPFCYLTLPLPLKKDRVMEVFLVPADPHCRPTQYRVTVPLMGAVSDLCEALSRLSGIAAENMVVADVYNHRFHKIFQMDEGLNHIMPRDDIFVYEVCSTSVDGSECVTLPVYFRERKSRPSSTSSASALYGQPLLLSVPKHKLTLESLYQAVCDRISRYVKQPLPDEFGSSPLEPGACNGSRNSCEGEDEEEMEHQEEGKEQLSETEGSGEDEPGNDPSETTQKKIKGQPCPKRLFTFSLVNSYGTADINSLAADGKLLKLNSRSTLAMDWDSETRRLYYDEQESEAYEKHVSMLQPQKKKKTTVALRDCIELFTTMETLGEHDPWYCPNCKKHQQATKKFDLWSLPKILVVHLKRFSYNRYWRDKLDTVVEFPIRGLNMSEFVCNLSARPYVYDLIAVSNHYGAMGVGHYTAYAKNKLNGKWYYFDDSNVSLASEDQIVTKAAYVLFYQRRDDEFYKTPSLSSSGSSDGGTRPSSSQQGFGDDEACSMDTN
Outline: as §1

Measured: log2 ratio of Biotin-Ahx-Ub-VS probe labelling

Chain of USP34 (Q70CQ2 whole entry, the tested form may be a part): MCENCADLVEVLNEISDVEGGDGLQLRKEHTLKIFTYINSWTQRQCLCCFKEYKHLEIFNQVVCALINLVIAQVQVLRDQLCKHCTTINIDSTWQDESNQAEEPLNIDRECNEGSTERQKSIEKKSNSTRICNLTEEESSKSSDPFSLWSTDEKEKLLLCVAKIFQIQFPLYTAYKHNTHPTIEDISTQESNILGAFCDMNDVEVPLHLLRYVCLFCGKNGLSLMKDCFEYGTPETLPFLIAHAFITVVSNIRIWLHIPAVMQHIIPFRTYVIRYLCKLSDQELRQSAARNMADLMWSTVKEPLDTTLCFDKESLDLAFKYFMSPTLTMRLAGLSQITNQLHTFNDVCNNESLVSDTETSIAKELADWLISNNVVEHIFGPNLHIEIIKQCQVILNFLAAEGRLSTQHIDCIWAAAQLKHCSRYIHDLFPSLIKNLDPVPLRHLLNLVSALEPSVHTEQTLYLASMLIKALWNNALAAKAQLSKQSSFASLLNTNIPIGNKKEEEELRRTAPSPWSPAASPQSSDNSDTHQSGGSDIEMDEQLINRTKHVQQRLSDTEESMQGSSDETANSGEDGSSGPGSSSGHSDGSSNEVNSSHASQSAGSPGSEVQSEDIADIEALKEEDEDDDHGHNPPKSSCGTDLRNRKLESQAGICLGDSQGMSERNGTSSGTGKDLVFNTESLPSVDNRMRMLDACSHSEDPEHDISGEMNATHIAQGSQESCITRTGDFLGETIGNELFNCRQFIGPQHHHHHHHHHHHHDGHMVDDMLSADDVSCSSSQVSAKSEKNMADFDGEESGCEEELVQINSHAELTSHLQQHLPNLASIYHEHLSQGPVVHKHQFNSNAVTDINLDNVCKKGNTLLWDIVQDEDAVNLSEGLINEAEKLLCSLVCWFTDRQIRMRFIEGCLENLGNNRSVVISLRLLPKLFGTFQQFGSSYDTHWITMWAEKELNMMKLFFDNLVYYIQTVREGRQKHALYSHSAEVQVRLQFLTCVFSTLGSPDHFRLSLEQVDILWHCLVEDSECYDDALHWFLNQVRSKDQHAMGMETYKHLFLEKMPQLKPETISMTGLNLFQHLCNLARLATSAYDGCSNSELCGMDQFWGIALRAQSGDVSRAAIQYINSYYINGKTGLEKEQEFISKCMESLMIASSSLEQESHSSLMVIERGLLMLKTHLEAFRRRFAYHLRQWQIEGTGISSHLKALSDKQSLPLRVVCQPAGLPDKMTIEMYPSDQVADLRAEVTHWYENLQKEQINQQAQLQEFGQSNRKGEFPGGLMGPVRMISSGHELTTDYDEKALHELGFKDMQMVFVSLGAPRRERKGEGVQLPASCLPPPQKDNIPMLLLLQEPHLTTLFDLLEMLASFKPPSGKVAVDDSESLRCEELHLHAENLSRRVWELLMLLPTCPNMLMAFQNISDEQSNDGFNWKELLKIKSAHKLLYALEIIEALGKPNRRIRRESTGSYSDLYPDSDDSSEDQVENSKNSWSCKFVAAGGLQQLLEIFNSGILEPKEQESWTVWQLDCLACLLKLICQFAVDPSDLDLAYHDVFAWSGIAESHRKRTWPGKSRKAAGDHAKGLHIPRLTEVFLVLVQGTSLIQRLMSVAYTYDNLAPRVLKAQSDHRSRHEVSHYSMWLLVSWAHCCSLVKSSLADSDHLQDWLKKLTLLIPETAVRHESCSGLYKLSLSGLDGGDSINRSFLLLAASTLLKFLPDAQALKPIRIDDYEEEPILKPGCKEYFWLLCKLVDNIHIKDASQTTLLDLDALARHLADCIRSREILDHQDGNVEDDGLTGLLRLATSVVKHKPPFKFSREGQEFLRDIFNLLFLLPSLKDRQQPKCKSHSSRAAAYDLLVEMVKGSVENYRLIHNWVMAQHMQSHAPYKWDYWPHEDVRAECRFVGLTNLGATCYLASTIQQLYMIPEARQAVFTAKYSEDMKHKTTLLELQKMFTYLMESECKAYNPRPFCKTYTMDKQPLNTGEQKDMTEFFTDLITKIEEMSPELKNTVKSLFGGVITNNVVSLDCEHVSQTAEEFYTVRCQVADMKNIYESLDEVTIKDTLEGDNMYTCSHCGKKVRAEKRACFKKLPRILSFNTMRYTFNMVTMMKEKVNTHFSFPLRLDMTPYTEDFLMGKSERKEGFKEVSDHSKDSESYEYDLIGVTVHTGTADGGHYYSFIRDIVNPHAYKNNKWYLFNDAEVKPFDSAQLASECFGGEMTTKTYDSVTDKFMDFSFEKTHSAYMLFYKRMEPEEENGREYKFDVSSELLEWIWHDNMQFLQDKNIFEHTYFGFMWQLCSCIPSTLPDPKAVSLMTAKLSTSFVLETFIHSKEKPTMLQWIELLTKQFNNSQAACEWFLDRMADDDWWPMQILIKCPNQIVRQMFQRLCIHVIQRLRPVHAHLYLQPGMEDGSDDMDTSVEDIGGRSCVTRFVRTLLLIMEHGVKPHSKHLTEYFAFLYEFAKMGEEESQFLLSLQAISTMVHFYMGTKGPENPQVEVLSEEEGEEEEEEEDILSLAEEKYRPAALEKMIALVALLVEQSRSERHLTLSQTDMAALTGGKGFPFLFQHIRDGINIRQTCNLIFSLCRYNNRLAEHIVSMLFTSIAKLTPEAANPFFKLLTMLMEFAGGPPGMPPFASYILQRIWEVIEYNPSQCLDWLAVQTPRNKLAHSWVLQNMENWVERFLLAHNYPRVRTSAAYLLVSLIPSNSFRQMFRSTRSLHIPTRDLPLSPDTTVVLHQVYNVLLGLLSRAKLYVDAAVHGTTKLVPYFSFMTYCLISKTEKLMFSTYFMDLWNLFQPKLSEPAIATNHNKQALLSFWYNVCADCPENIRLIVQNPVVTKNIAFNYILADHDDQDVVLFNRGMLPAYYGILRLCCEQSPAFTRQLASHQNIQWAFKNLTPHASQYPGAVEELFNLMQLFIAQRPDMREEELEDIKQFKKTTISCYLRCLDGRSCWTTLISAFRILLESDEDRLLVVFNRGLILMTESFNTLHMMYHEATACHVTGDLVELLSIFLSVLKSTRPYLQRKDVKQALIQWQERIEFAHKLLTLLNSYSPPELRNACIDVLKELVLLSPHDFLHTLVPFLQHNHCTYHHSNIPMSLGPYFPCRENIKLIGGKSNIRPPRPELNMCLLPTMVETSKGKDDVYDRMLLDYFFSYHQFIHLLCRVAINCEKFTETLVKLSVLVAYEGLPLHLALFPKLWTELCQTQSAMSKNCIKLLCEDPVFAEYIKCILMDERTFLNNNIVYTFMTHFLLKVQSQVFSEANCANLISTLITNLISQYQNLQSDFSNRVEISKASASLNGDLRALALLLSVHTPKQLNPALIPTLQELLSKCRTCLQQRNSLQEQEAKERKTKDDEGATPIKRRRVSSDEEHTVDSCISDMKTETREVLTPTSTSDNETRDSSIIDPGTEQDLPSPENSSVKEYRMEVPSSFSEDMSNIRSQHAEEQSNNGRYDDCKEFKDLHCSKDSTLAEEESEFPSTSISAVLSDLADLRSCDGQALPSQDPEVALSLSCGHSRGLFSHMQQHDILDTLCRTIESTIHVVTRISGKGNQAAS

O=C(CCl)N1CCOC(CCc2ccccc2)C1 (stereo not given)
inactive: [1] -0.338 | [2] 0.0399 | [3] -0.227 | [4] 0.136 | [5] -0.729

From the supplement of paper PMC11732987, “Enantioselective OTUD7B fragment discovery through chemoproteomics screening and high-throughput optimisation” (Communications Chemistry, 2025)
